Screens as filed in PubChem.
A selection: hits, their analogues and other compounds. The true share with any hit is near 7.6%.
hERG WT inh: blocks the wildtype human KCNH2 potassium channel. U2OS, BacMam KCNH2, thallium flux FluxOr; stronger effect = lower value. activity change, % at 1.84 µM. 0.37% of 340,000 active;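 active = maximum activity change below -70%; inconclusive = maximum activity change between -70% and -50%; inactive = maximum activity change above -50%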; also: % is scaled to controls: 0 for no effect and ±100 for the full control effect
Target sequence (Q12809 whole entry, looked up): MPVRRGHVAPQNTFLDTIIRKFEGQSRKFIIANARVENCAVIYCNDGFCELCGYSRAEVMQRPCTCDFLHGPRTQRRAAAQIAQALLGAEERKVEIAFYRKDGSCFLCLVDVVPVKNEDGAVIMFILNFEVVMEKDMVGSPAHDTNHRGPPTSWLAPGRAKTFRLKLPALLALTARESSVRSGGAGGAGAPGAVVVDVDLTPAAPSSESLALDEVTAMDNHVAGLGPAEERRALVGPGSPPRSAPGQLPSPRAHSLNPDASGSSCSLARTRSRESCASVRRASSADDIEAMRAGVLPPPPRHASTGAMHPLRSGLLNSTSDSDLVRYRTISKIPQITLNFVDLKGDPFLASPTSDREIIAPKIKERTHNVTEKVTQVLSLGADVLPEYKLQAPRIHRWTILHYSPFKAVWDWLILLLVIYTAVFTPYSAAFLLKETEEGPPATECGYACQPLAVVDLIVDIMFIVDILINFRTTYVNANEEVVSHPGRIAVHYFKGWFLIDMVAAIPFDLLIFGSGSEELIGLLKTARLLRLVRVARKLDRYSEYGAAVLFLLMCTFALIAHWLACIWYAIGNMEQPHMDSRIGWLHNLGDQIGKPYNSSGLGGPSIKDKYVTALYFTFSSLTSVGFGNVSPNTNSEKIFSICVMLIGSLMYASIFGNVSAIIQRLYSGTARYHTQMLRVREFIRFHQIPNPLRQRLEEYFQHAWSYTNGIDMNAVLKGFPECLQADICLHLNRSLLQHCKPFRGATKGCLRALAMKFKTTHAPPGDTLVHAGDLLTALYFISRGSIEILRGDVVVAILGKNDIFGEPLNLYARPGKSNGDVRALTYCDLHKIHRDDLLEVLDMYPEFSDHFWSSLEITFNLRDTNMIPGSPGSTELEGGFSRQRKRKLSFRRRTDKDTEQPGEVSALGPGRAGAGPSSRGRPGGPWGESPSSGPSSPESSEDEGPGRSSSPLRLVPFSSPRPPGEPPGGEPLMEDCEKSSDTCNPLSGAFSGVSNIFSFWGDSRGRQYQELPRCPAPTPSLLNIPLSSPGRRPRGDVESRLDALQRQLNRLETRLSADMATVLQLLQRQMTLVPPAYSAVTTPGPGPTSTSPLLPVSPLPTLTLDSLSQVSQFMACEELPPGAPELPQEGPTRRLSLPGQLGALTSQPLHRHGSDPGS
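U2OS cells transduced with wild-type KCNH2 virus are loaded with FluxOr dye for 45 min, and thallium flux is measured in kinetic reads before and after stimulation buffer. Rate constants are normalized to DMSO controls.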
SW480 rerep: DNA re-replication induction in SW480 cells. SW480 DNA re-replication, Hoechst DNA content imaging, 48 h. AID 624297. Potency, µM (doses to about 46.1 µM), for inactives: top-dose re-replication activation, most hits filed as activators. 1.8% of 340,000 active; also: potency is read from the fitted curve at half-maximal effect; % of control where 0% means no effect; nearly all actives have a fitted effect of over 55% in size
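Compounds, transferred as 23 nL by pin tool, were incubated with cells for 48 hr; DNA content per nucleus was then quantified by Hoechst staining and fluorescence plate imaging.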
MCF10A rerep: inducers of DNA re-replication in MCF 10A breast cells. MCF 10A DNA re-replication, Hoechst nuclear intensity, 48 h. AID 624296. Potency, µM (titrated, usually from 46.1 µM), without a hit: at the highest dose activity, positive = re-replication, actives largely listed as activators. 2.9% of 350,000 active; also: potency is read from the fitted curve at half-maximal effect; % of control where 0% means no effect; nearly all actives have a fitted effect of over 50% in size
KB-3-1 tox: KB-3-1 parental cell cytotoxicity; KB-3-1 viability, CellTiter-Glo ATP luminescence, 72 h; Potency, µM (highest dose often 46.1 µM), hits mostly cytotoxic; 1.4% of 400,000 active; also: potency is read from the fitted curve at half-maximal effect; % is scaled to controls: 0 for no effect and ±100 for the full control effect; nearly all actives have a fitted effect of over 60% in size
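Parental KB-3-1 viability, qHTS format: 72 h compound exposure, 37 °C; CellTiter-Glo; media-only wells and DMSO plates as controls; concentration-effect fits on corrected data.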
KCNH2 3.1 inh: blocks the human KCNH2 3.1 channel isoform. U2OS KCNH2 3.1, thallium flux FluxOr; stronger effect = lower value. activity change, % (tested at about 1.8 µM). 0.95% of 340,000 active;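 active = maximum activity change below -70%; inconclusive = maximum activity change from -70% to -50%; inactive = maximum activity change above -50%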;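 also: thallium influx rate constant from kinetic fluorescence after stimulation buffer; % is scaled to controls: 0 for no effect and ±100 for the full control effect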
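Thallium flux read-out: FluxOr dye with Red40 quencher in HBSS/HEPES, 45 min at RT. Rate constants from kinetic reads were normalized to positive and negative DMSO controls. Cells: U2OS virally expressing the 3.1 isoform.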
KB-V1 MDR tox: kills drug-selected multidrug resistant KB-V1 cells; Potency, µM (series often up to 46.1 µM), usual class: cytotoxic; KB-V1 MDR cells viability, CellTiter-Glo, 72 h; 3.4% of 400,000 active; also: potency is read from the fitted curve at half-maximal effect; % is scaled to controls: 0 for no effect and ±100 for the full control effect; nearly all actives have a fitted effect of over 60% in size
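In this primary screen, KB-V1 cells overexpressing P-gp are incubated with library compounds (lowest to highest concentration) for 72 h at 37 degrees C before a luminescent ATP viability read.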
* hit, by the source's call; i = inactive; u = inconclusive; x = no result shown; [ ] = another dose, or the depositor's remark. Unless noted, calls follow the shape of the dose curve; as a rule, active = well fitted curve in the direction sought with a large enough effect; inconclusive = small, poorly fitted or top-dose-only effect, or another doubt; inactive = no such curve, though single readings can be large; an effect the other way counts as inactive or inconclusive.

SMILES | hERG WT inh | SW480 rerep | MCF10A rerep | KB-3-1 tox | KCNH2 3.1 inh | KB-V1 MDR tox
CCS(=O)(=O)c1ncc(Cl)c(C(=O)Nc2ccc(C)cc2)n1 | -3 | 3.7µM* | 5.8µM* | u | 10 | i
CCOC(=O)c1csc(-c2snnc2C)n1 | 0 | -15% | 2% | i | 18 | i
CCCCSc1nnc2[nH]c(=O)cc(N)n12 | 1 | -6% | 6% | i | 4 | 8.2µM*
O=C(c1ccco1)N(Cc1cccc(Br)c1)C1CCS(=O)(=O)C1 (centres undefined) | -3 | 0% | -1% | i | -13 | i
COc1ccc(NC(=S)NC(=O)c2ccc3c(c2)OCCO3)cc1 | -1 | -7% | 2% | i | -4 | i
Cc1cccc(-c2nc(CN3CCCC(C(=O)NC4CCCC4)C3)c(C)o2)c1 (centres undefined) | 38 | u | u | i | -82* | 9.2µM*
CCN1CCN(Cc2ccc(NC(=O)c3cc(NC(=O)c4ccno4)cc(OC)c3)cc2C(F)(F)F)CC1 | -11 | 0% | u | i | 2 | i
O=c1[nH]c(CN2CCN(c3ccc([N+](=O)[O-])cc3)CC2)nc2ccsc12 | 9 | 0% | -3% | 16µM* | -29 | 18µM*
CCSc1nc(-c2ccc(OC)cc2)n(-c2nc3ccccc3s2)n1 | -5 | 5% | 14% | i | -20 | 12µM*
CC(=O)NNC(=O)CC(=O)Nc1nc(C23CC4CC(CC(C4)C2)C3)cs1 | 30 | -1% | u | i | -1 | i
COc1ccc(S(=O)(=O)Nc2ccc3cn[nH]c3c2)cc1C | -1 | -1% | 2% | i | 6 | u
CCOC(=O)c1c(C)[nH]c(C)c1S(=O)(=O)N(C)Cc1ccco1 | 2 | -19% | 2% | i | 17 | i
CCNC(=O)NS(=O)(=O)c1cnccc1Nc1cccc(Cl)c1 | 16 | 29µM* | -6% | i | 0 | i
O=C(Nc1ccccc1[N+](=O)[O-])c1cncc(Br)c1 | 6 | 4% | u | i | -22 | i
CC(=O)/C=C/c1ccccc1Oc1c(F)c(F)nc(F)c1F | 7 | 18µM* | 23µM* | u | 4 | i
COc1ccc(S(=O)(=O)N2CCCCC2)cc1NC(=O)Cc1sc(C)nc1-c1ccc(F)cc1 | 14 | 4% | 7% | i | -4 | u
CCC(Sc1nc(-c2ccccc2)c(C#N)c(=O)[nH]1)C(=O)Nc1cc(C)on1 (centres undefined) | 0 | 6% | 7% | i | -71* | i
Cc1ccc(C)c(Oc2cc(NC(=O)CCCn3nc(C)c([N+](=O)[O-])c3C)cc([N+](=O)[O-])c2)c1 | 12 | u | u | u | -10 | 10µM*
O=C(CCN1CCN(CCO)CC1)Nc1ccc(OCc2ccccc2)cc1 | 3 | -4% | 7% | i | -3 | i
CC(C)CC(=O)NC(Nc1ccc([N+](=O)[O-])cc1)C(Cl)(Cl)Cl (centres undefined) | 9 | 2% | 5% | u | 21 | 18µM*
CC1(Cc2ccccc2C#N)C(=O)Nc2ccc(-c3ccccc3)cc21 (centres undefined) | x | x | x | i | x | i
O=C(CC1C(=O)N(c2ccccc2)C(=O)N1CCC1=CCCCC1)Nc1ccc(F)cc1 (centres undefined) | x | x | x | i | x | i
NC1=NC(c2ccc(F)cc2)n2c(nc3ccccc32)N1 (centres undefined) | -7 | u | 26µM* | i | 13 | i
CC1=C(C(=O)NCc2cccc(F)c2)C2(CCCCC2)OC1=O | x | x | x | i | x | i
O=C1c2cccc(OCc3ccc(F)cc3)c2CCN1Cc1ccccc1 | 13 | -2% | u | 16µM* | -18 | u
C[C@@H]1CN([C@@H](C)CO)C(=O)CCCn2nncc2CO[C@H]1CN(C)C(=O)c1ccccc1 | -1 | x | x | i | -3 | i
CCOc1ccc(CCNC(=O)CN2C(=O)COc3ccc(S(=O)(=O)N4CCCCCC4)cc32)cc1 | x | x | x | i | x | 9.2µM*
Cc1ccc(CN(C)C(=O)c2ccccc2Oc2ccccc2)o1 | -6 | u | 7% | i | -4 | 21µM*
CC(=O)c1cccc(N(CC(=O)Nc2ccc(S(=O)(=O)N3CCOCC3)cc2)S(C)(=O)=O)c1 | -6 | -14% | -2% | i | x | i
